PubChem BioAssay (NCATS)
Inconclusive results are not listed. Calls of active or inactive are those of the source. Calls follow the shape of the dose curve; as a rule, active = well fitted curve in the direction sought with a large enough effect; inconclusive = small, poorly fitted or top-dose-only effect, or another doubt; inactive = no such curve, though single readings can be large; an effect the other way counts as inactive or inconclusive.

Columns and labels:
[1] = molecular target: Protein phosphatase 1D (Homo sapiens) (UniProt O15297); assay: RapidFire Mass Spectrometry qHTS Assay for Modulators of WT P53-Induced Phosphatase 1 (WIP1) (AID 1347424); conditions: WIP1 dephosphorylation of phosphopeptide, RapidFire MS; series mostly up to 63 µM;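 also: amount of dephosphorylated VEPPL-S-QETFS peptide product formed by WIP1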
How it was run: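 10 nM WIP1 + cpd, 1 h RT; + 2 uM VEPPL-pS-QETFS, 5 min RT; stop 0.5% formic acid; labelled product standard 1 uM; RapidFire MS. Buffer 50 mM Tris pH 7.5, 30 mM MgCl2, 1 mM TCEP.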

[2] = molecular target: Protein phosphatase 1D (Homo sapiens) (UniProt O15297); assay: Rhodamine-PBP qHTS Assay for Modulators of WT P53-Induced Phosphatase 1 (WIP1) (AID 1347425); conditions: recombinant WIP1, Rhodamine-PBP phosphate fluorescence, real-time; series mostly up to 57.5 µM
How it was run: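 5 nM WIP1 + 10 uM Rh-PBP, 50 mM Tris pH 7.5, 30 mM MgCl2, 1 mM TCEP, 0.1 mM EGTA, BSA; cpds pinned, 1 hr RT; + 10 uM phosphopeptide; fluorescence 1-min reads x 11 min; delta = f1 - f0.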

[3] = qHTS to identify inhibitors of the type 1 interferon - major histocompatibility complex class I in skeletal muscle: primary screen against the NCATS Mechanism Interrogation Plate v5.0 (MIPE) Libary (AID 1347411); conditions: iHSKM cells + IFN-b, HiBiT-tagged MHC-I luminescence, 24 h; series mostly up to 45.8 µM; also: nearly all actives have a fitted effect of over 65% in size
How it was run: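 Immortalized human C25cl48 myoblasts with HiBit knocked into endogenous HLA-B*08:01 were stimulated with 4.0 ng/ml IFN-beta and exposed to compounds (11-point 1:3 titration, top 46 uM final) for 24 hrs at 37 C; HiBiT lytic luminescence measured.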

[4] = Primary qHTS for inhibitors of La Crosse Virus (LACV) - induced cell death in SH-SY5Y cells (AID 1508616); conditions: SH-SY5Y LACV cytopathicity rescue, ATP luminescence, 6 d; series mostly up to 4.29 µM;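 also: top concentration of the series differs between compounds; higher means more rescue of cells from virus-induced death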
How it was run: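 Luminescent ATP readout (ATPLite 1step, 5 min room temperature) measured rescue from LACV-induced death after 6 days of infection at 0.01 MOI; normalized to infected DMSO wells and uninfected DMSO wells.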

[5] = molecular target: Calcium and integrin-binding protein 1 (Homo sapiens) (UniProt Q99828); assay: Primary qHTS for Identification of Calcium Integrin Binding Protein 1 (CIB1) Competitor (AID 1508620); conditions: CIB1-GST / FITC-alphaIIb peptide fluorescence polarization; series mostly up to 57.7 µM;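 also: GST tagged CIB1 binding a fluorescein labelled alphaIIb integrin peptide tracer; top concentration of the series differs between compounds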
How it was run: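 CIB1-GST (1 uM final) and compound incubated 15 min at room temperature before adding FITC-alphaIIb peptide tracer (100 nM final). Competition for binding read by fluorescence polarization (ex 480, em 540) after another 15 min at room temperature.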

[6] = Validation qHTS assay for inhibitors of Activation Induced Cytidine Deaminase (AID): UDG Counterscreen signal (AID 1347427); conditions: biochemical UDG counterscreen, fluorescence signal; series mostly up to 115 µM
How it was run: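 Counterscreen read of UDG activity (2 U/mL, 4/3x) in the FRET deamination format with AID (1 uM, 4/3x), DJC20/DJC23 substrates (250 nM, 4x), 4 h at room temperature. NaOH stop, fluorescence at 560 ex/665 em.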

[7] = molecular target: Single-stranded DNA cytosine deaminase (Homo sapiens) (UniProt Q9GZX7); assay: Validation qHTS assay for inhibitors of Activation Induced Cytidine Deaminase (AID): AID signal (AID 1347429); conditions: Recombinant AID, FRET ssDNA deamination with UDG, fluorescence; series mostly up to 115 µM
How it was run: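 AID and UDG were combined and compounds added at final up to 114 uM, then DJC20/DJC23 FRET substrate was added for 4 hr at room temperature. NaOH was then added for 30 min before fluorescence was read at 540/590 nm.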

Measured: Potency

Protein phosphatase 1D (Homo sapiens), sequence (O15297 whole entry, looked up): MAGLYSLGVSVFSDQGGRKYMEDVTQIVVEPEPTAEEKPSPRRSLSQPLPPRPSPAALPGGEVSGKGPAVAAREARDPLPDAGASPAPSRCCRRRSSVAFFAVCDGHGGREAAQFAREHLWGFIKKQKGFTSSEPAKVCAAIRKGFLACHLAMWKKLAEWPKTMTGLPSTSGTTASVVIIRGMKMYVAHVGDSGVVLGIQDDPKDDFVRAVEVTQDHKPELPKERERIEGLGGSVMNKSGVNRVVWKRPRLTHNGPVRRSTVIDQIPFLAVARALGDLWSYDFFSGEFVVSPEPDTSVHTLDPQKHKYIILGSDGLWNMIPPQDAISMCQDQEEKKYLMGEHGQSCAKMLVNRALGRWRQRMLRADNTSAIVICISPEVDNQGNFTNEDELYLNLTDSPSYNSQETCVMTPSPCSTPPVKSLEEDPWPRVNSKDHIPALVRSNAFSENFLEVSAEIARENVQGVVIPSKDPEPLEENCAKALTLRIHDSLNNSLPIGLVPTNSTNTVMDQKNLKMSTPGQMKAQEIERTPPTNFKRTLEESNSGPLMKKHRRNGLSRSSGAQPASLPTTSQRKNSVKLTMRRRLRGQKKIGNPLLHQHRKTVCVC
Calcium and integrin-binding protein 1 (Homo sapiens), sequence (Q99828 whole entry, looked up): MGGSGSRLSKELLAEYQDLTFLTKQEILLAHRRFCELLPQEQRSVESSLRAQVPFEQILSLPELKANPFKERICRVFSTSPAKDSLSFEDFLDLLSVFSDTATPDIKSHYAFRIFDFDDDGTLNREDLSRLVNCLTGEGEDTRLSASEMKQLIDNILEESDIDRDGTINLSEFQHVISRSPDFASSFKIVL
Single-stranded DNA cytosine deaminase (Homo sapiens), sequence (Q9GZX7 whole entry, looked up): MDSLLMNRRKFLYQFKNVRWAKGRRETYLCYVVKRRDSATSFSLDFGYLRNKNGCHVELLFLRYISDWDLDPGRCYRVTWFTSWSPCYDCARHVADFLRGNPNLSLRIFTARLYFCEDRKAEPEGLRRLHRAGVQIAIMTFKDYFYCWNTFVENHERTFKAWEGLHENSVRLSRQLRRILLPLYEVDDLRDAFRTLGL

CC(C)c1ccc2oc3nc(N)c(C(=O)O)cc3c(=O)c2c1
inactive: [1] | [2]

O=C(NOCC1CC1)c1ccc(F)c(F)c1Nc1ccc(I)cc1Cl
inactive: [3] | [1] | [4]

C[Se]CCC(N)C(=O)O (stereo not drawn)
inactive: [3] | [5]

CC1(C)CCC(C)(C)c2cc(NC(=O)c3ccc(C(=O)O)cc3)ccc21
inactive: [3] | [4]

S=c1nc[nH]c2nc[nH]c12
not listed: [6] | [7]
inactive: all other assays above

CC(S)C(=O)NCC(=O)O (stereo not drawn)
not listed: [6] | [7]
inactive: all other assays above

CN1C(C(=O)Nc2ccccn2)=C(O)c2sccc2S1(=O)=O
inactive: [1] | [2] | [4] | [5]

CN(C)CCc1c[nH]c2ccc(Cn3cncn3)cc12
inactive: [5]

C[C@H](Cn1cnc2c(N)ncnc21)OCP(=O)(O)O
inactive: [5]

COc1cc(C(C)=O)ccc1OCCCN1CCC(c2noc3cc(F)ccc23)CC1
inactive: [1] | [2] | [4] | [5]

OC(CN1CCN(c2cccc(Cl)c2)CC1)C(c1ccccc1)c1ccccc1 (stereo not drawn)
inactive: [6] | [7] | [4] | [5]
